Bioassay records (PubChem BioAssay)
An excerpt weighted towards active compounds, which were near 19% of everything screened.
IL1B secr inh = inhibitors of inflammasome signaling (IL-1 beta secretion); THP-1 LPS/ATP IL-1B secretion, AlphaLISA, 16 h; hits give low values; 360,000 tested, 4.7% active; activity change, % at 57.5 µM; AID 743279; in the data active = activity change below about -50%; inconclusive = mostly about -30% to -49%
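THP-1 cells pretreated 1 hr with compounds (up to 57.5 uM final), then stimulated with LPS (250 ng/mL final) plus ATP (1.25 mM final); secreted IL-1B measured by AlphaLISA after 16 hr, decreased signal indicating inhibition.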
TDP1 cell noCPT = qHTS for Inhibitors of human tyrosyl-DNA phosphodiesterase 1 (TDP1): qHTS in cells in absence of CPT; DT40 Tdp1-/- hTDP1 cells, no CPT, ATP luminescence, 48 h; Potency, µM (doses to about 46.2 µM), for inactives: top-dose activity change, negative = growth inhibition, most hits filed as inhibitors; 420,000 tested, 15% active; note: potency is the fitted concentration of half-maximal effect; nearly all actives have a fitted effect of over 55% in size
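Seeded 400 DT40-hTDP1 cells/well (vehicle DMSO, no 20 nM CPT); pinned compounds; ≥48 hr at 37 °C; CellTiter-Glo luminescence as viability measure.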
DT40 TDP1 CPT = growth inhibition of DT40 Tdp1-/-;hTDP1 cells with camptothecin (screen for TDP1 inhibitors). 420,000 tested, 12% active. Potency, µM (top dose mostly 46.2 µM), for inactives: top-dose activity change, negative = growth inhibition, actives largely listed as inhibitors. AID 686979. chicken DT40 Tdp1-/-;hTDP1 cells + 20 nM CPT, ATP luminescence, 48 h; note: potency is the fitted concentration of half-maximal effect; nearly all actives have a fitted effect of over 55% in size
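Chicken DT40 Tdp1-/- cells complemented with human TDP1, 400 cells/well, exposed to compounds plus 20 nM camptothecin for at least 48 h at 37 C; viability read as ATP content by CellTiter-Glo luminescence.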
HT1080-NT tox = kills 2HG-producing HT-1080-NT fibrosarcoma cells; HT-1080-NT fibrosarcoma viability, CellTiter-Glo ATP luminescence, 48 h; Potency, µM (highest dose often 46.1 µM), without a hit: at the top dose activity, negative = less viability, usual class: cytotoxic; 360,000 tested, 1.6% active;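 note: NT is the 2HG producing partner of a matched IDH1 knockdown line; potency is the fitted concentration of half-maximal effect; 0% = DMSO-treated cells and -100% = media-only wells without cells; nearly all actives have a fitted effect of over 55% in size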
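A 48-hour cytotoxicity screen used HT-1080-NT cells plated 2 hours before compound delivery. ATP-based CellTiter-Glo luminescence measured viability, normalized to DMSO and no-cell controls.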
HT1080 IDH1KD tx = kills HT-1080 cells with IDH1 knockdown; HT-1080 IDH1 knockdown viability, ATP luminescence, 48 h; Potency, µM (doses to about 46.1 µM), without a hit: top-dose activity, negative = toxicity, actives largely listed as cytotoxic; 360,000 tested, 2% active;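 note: potency is the fitted concentration of half-maximal effect; 0% = DMSO wells and -100% = cell-free medium wells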
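After a 2 h attachment period, IDH1KD HT-1080 cells took pin-transferred compound for 48 h at 37 °C; ATP-based luminescence after 10 min room-temperature reagent incubation reported viability.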
An asterisk follows results filed as active; i = inactive; ? = inconclusive; . = no result given. Unless noted, calls come from the whole dose curve; as a rule, active = well fitted curve in the direction sought with a large enough effect; inconclusive = small, poorly fitted or top-dose-only effect, or another doubt; inactive = no such curve, though single readings can be large; an effect the other way counts as inactive or inconclusive. Unless noted, % is set by controls: 0 for no effect and ±100 for the full control effect.

SMILES	IL1B secr inh	TDP1 cell noCPT	DT40 TDP1 CPT	HT1080-NT tox	HT1080 IDH1KD tx
C[C@H](O)[C@@H]1CN2CCc3c([nH]c4ccccc34)[C@@H]2C[C@@H]1N(C)C(=O)Nc1ccccc1	-28	?	?	-19%	5%
COc1ccc2c(=O)c3c(=O)n(CCc4ccccc4)c(C(C)C)nc3oc2c1	12	15µM*	26µM*	-1%	13%
Cc1ccc(C)c(CN2C(=O)CSc3ccc(C(=O)NCc4ccccc4)cc32)c1	.	16µM*	10µM*	.	.
CCCCNC(=O)N(O)C1N(/N=C/c2cccs2)C(=S)SC1(C)C (stereo unspecified)	28	-21%	?	-2%	-2%
CCCn1c(CC)nc([N+](=O)[O-])c1Sc1ccc(F)cc1	-19	?	?	-13%	-22%
CCOc1ccc(C2Nc3c(C)cccc3-c3cc(C)nn32)cc1 (stereo unspecified)	.	?	21µM*	.	.
S=C(NCCc1ccccc1)NCC(c1ccco1)N1CCCCC1 (stereo unspecified)	?	23µM*	?	4%	-18%
Cn1nc(C(F)(F)F)c(-c2ccc(F)cc2)c1NC(=O)Nc1ccc(F)cc1	.	15µM*	16µM*	23µM*	?
CSc1ccc(NC(=O)C2(C)CCN2C(=O)Cc2ccc(C(C)(C)C)cc2)cc1 (stereo unspecified)	-6	?	23µM*	?	?
CCOc1cccc(C(=O)Nc2cccc(-c3nnc(-c4ccccc4)o3)c2)c1	-73*	18µM*	15µM*	0%	0%
O=C(COc1ccc(S(=O)(=O)N2CCOCC2)cc1)NCc1ccccn1	i	-6%	-11%	0%	-5%
CC[C@@H]1C=C(C(=O)O)[C@H](c2ccc(OC)c(OC)c2)N1S(=O)(=O)c1ccc(C)cc1	33	-3%	-6%	5%	-1%
COc1ccccc1N1CCN(Cc2nc(-c3cc(OC)c(OC)c(OC)c3)no2)CC1	.	18µM*	23µM*	.	.
Cc1nn2c(=O)cc(COC(=O)c3ccc(S(=O)(=O)N4CCCCC4)cc3)nc2s1	27	0%	3%	8%	3%
Cc1c(CN(C)C(=O)CSc2nc(-c3ccco3)cc(C(F)(F)F)n2)cnn1C	-12	-13%	?	10%	-1%
CCOc1cc(/C=C2\C(=O)N(Cc3ccco3)C(C)=C2C(=O)OC)ccc1O	-105*	?	?	?	-20%
Cc1ccc(C)c(N2CCN(C(=O)c3ccc(N4CCCC4=O)cc3)CC2)c1	0	16µM*	?	-3%	-2%
COc1cc(O)c(C(=O)O)c(O)c1	.	-1%	-2%	.	.
Cc1cc(C)c(S(=O)(=O)N2CCN(C(=O)C3COc4ccccc4O3)CC2)c(C)c1 (stereo unspecified)	-2	9.2µM*	13µM*	-18%	-5%
COc1ccc(NC(=O)CN(c2ccc(C)cc2)S(=O)(=O)c2cccc3nonc23)cc1OC	.	16µM*	-19%	.	.
COc1ccc2cc(C(=O)C3CCCN(C(=O)c4cncs4)C3)ccc2c1 (stereo unspecified)	-18	12µM*	18µM*	-1%	-10%
O=C(NNC(=O)c1cc(Br)ccc1O)c1csc(N2CCOCC2)n1	96	21µM*	?	-24%	?
CCOC(=O)Cn1nnc(-c2ccc(SC)cc2)n1	17	-2%	7%	6%	11%
CC(C)C(C)NC(=O)COc1ncnc2sccc12 (stereo unspecified)	19	7%	-4%	1%	14%
COc1cccc(C#CC2=CC(=O)CC(C)(C)C2)c1	.	2.9µM*	5.8µM*	-28%	?
SMILES	IL1B secr inh	TDP1 cell noCPT	DT40 TDP1 CPT	HT1080-NT tox	HT1080 IDH1KD tx
COc1cc(OC)c(/C=C/c2cc3c4ccccc4ccc3[n+](C)c2)c(OC)c1	.	?	-117%	.	.
CCOc1cccc(C2C(C(=O)c3ccc(C)o3)=C(O)C(=O)N2c2nnc(C)s2)c1 (stereo unspecified)	-5	-19%	-2%	16%	10%
COc1cc2ncnc(NCc3ccccc3F)c2cc1OC	-21	?	?	11%	3%
Cc1noc(C)c1COc1ccccc1C(=O)N(C)Cc1ccc(F)cc1	37	?	?	5%	2%
C[C@@H]1CNC(=O)c2c(C(=O)NCc3ccc(CNC(=O)OC(C)(C)C)cc3)ncn21	1	21µM*	?	1%	1%
S=C1NC(c2ccccc2)N2C(=S)NC(c3ccccc3)N12 (stereo unspecified)	-7	-20%	2%	14%	11%
COc1ccc(CN(C)C(=O)C2CC(=O)N(c3ccc4c(c3)OCCO4)C2)c(OC)c1 (stereo unspecified)	-11	16µM*	21µM*	-2%	-2%
CCCCC(=O)O[C@]1(C(=O)CO)[C@H](C)C[C@H]2[C@@H]3CCC4=CC(=O)C=C[C@]4(C)[C@@]3(F)[C@@H](O)C[C@@]21C	.	13µM*	19µM*	.	.
COc1ccc(-c2c(C#N)c(N)nc3sc(C(=O)c4ccccc4)c(N)c23)cc1	-7	23µM*	?	1%	14%
O=C(Cc1ccc(Cl)cc1)Nc1cc(S(=O)(=O)N2CCOCC2)ccc1N1CCCC1	-10	?	-30%	-1%	24%
COc1ccccc1-c1csc(C(NC(C)=O)c2ccccc2)n1 (stereo unspecified)	2	-17%	-15%	17%	15%
Cc1cc(C)n2nc(C(=O)Nc3ccn(Cc4ccccc4C)n3)cc2n1	-22	-25%	-18%	-3%	1%
O=C(NCCN1CCN(C(=O)c2c(F)cccc2F)CC1)C(=O)Nc1ccc(Cl)cc1	-7	?	?	6%	-18%
CCCCCCCCCCS(=O)(=O)N/N=C/c1ccc(O)cc1	?	?	16µM*	?	?
O=C(O)COc1ccc(/C=C/C(=O)c2ccc3ccccc3c2)cc1	-99*	0%	15%	?	?
CCOC(=O)C(=CNc1cc(C(F)(F)F)ccc1N1CCOCC1)C(=O)OCC	-53*	16µM*	?	-1%	-2%
COc1cccc(C(=O)Nc2ccc3nc(SCC(=O)N4CCc5ccccc54)sc3c2)c1	.	4.6µM*	3.3µM*	.	.
O=C(O)c1ccc(Nc2nc3ccccc3n3cnnc23)cc1	.	7.3µM*	?	.	.
